“And” between values parts separate entries of the source, which are not always exact repeats. Identical values can stand only once. The whole screen tested about 5,500 compounds, of which about 2,000 (36%) were called active. Another 18% or so got no clear call; they are omitted. Rule as the data show it: active = normalized growth mostly below about 0.91 (no sharp cut-off); inconclusive = no clear call, values can overlap the other calls; inactive = mostly above about 0.92. Some of the results follow.
Experiment: chemical genetic growth profiling, strain panel (AID 1159580);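 also: tested at 20 µM; growth read once vehicle control cultures reached saturation at 30 °C; 1 = growth at the plate median or of vehicle wells; lower values mean less growth of the strain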
Settings: S. cerevisiae deletion strains, growth OD

Measured: normalized growth

CC1(C)S[C@@H]2[C@H](NC(=O)[C@H](N)c3ccccc3)C(=O)N2[C@H]1C(=O)O
inactive: locus YAL021C, strain ccr4, stronger effect = lower value 0.98 | locus YAL026C, strain drs2, stronger effect = lower value 0.971 | locus YAL030W, strain snc1, stronger effect = lower value 0.987 | locus YBL061C, strain skt5, stronger effect = lower value 0.973 | locus YBR009C, strain hhf1, stronger effect = lower value 1 | locus YBR021W, strain FUR4, stronger effect = lower value 1.01 | locus YBR023C, strain chs3, stronger effect = lower value 0.967 | locus YBR171W, strain sec66, stronger effect = lower value 0.977 | locus YBR229C, strain ROT2, stronger effect = lower value 1.01 | locus YBR231C, strain swc5, stronger effect = lower value 0.999 | locus YBR279W, strain paf1, stronger effect = lower value 0.954 | locus YCL011C, strain gbp2, stronger effect = lower value 0.95 | locus YCL016C, strain dcc1, stronger effect = lower value 0.942 | locus YCL029C, strain bik1, stronger effect = lower value 0.998 | locus YCL061C, strain MRC1, stronger effect = lower value 0.973 | locus YCL069W, strain vba3, stronger effect = lower value 0.98 | locus YCR088W, strain abp1, stronger effect = lower value 0.975 | locus YDL005C, strain med2, stronger effect = lower value 0.979 | locus YDL035C, strain GPR1, stronger effect = lower value 1.02 | locus YDL040C, strain nat1, stronger effect = lower value 0.971 | locus YDL074C, strain BRE1, stronger effect = lower value 1.01 | locus YDL101C, strain DUN1, stronger effect = lower value 1.01 | locus YDL134C, strain PPH21, stronger effect = lower value 1.01 | locus YDL185W, strain tfp1, stronger effect = lower value 1 | locus YDL192W, strain arf1, stronger effect = lower value 1.03 | locus YDR001C, strain nth1, stronger effect = lower value 0.971 | locus YDR069C, strain doa4, stronger effect = lower value 0.965 | locus YDR101C, strain arx1, stronger effect = lower value 1.01 | locus YDR137W, strain rgp1, stronger effect = lower value 0.945 | locus YDR150W, strain NUM1, stronger effect = lower value 1.02 | locus YDR159W, strain sac3, stronger effect = lower value 0.981 | locus YDR162C, strain NBP2, stronger effect = lower value 1.03 | locus YDR195W, strain ref2 0.961 | locus YDR297W, strain sur2, stronger effect = lower value 0.976 | locus YDR318W, strain mcm21, stronger effect = lower value 1.01 | locus YDR334W, strain swr1, stronger effect = lower value 0.961 | locus YDR335W, strain msn5, stronger effect = lower value 0.948 | locus YDR388W, stronger effect = lower value 1 | locus YDR392W, strain spt3, stronger effect = lower value 0.888 | locus YDR502C, strain sam2, stronger effect = lower value 1.01 | locus YEL003W, strain gim4, stronger effect = lower value 0.98 | locus YEL037C, strain rad23, stronger effect = lower value 0.979 | locus YEL061C, strain CIN8 (second series), stronger effect = lower value 0.97 | locus YEL061C, strain CIN8, stronger effect = lower value 1.01 | locus YER015W, strain faa2, stronger effect = lower value 0.961 | locus YER016W, strain bim1, stronger effect = lower value 0.955 | locus YER110C, stronger effect = lower value 0.991 | locus YER111C, strain swi4, stronger effect = lower value 0.96 | locus YER155C, strain BEM2 (second series), stronger effect = lower value 1.03 | locus YER155C, strain BEM2, stronger effect = lower value 1 | locus YER167W, strain BCK2, stronger effect = lower value 1.01 | locus YFR010W, strain ubp6, stronger effect = lower value 0.996 | locus YGL078C, strain dbp3, stronger effect = lower value 0.999 | locus YGL086W, strain mad1, stronger effect = lower value 1 | locus YGL167C, strain pmr1, stronger effect = lower value 0.987 | locus YGL173C, strain kem1, stronger effect = lower value 0.984 | locus YGL227W, strain vid30, stronger effect = lower value 0.974 | locus YGL240W, strain doc1, stronger effect = lower value 0.991 | locus YGL248W, strain PDE1, stronger effect = lower value 1.02 | locus YGL253W, strain hxk2, stronger effect = lower value 0.944 | locus YGR135W, strain pre9, stronger effect = lower value 1.01 | locus YGR229C, strain SMI1, stronger effect = lower value 1.03 | locus YGR252W, strain gcn5, stronger effect = lower value 1.03 | locus YHR013C, strain ard1, stronger effect = lower value 0.938 | locus YHR027C, strain rpn1, stronger effect = lower value 0.97 | locus YHR030C, strain SLT2, stronger effect = lower value 1.01 and 1.03 | locus YHR079C, strain IRE1 (second series), stronger effect = lower value 1 | locus YHR079C, strain IRE1, stronger effect = lower value 1.03 | locus YHR094C, strain hxt1, stronger effect = lower value 0.994 | locus YHR129C, strain ARP1, stronger effect = lower value 1.01 | locus YHR142W, strain chs7, stronger effect = lower value 0.924 | locus YHR200W, strain rpn10, stronger effect = lower value 1 | locus YIL066C, strain RNR3, stronger effect = lower value 1.03 | locus YIL073C, strain SPO22, stronger effect = lower value 1.04 | locus YIL125W, strain kgd1, stronger effect = lower value 1 | locus YIR030C, strain dcg1, stronger effect = lower value 1.01 | locus YJL092W, strain hpr5, stronger effect = lower value 0.973 | locus YJL095W, strain BCK1 (second series), stronger effect = lower value 0.989 | locus YJL095W, strain BCK1, stronger effect = lower value 1.01 and 1.04 | locus YJL115W, strain asf1, stronger effect = lower value 0.94 | locus YJL129C, strain trk1, stronger effect = lower value 0.913 | locus YJL134W, strain LCB3, stronger effect = lower value 1.01 | locus YJL154C, strain vps35, stronger effect = lower value 0.97 | locus YJL164C, strain tpk1, stronger effect = lower value 0.977 | locus YJL166W, strain qcr8, stronger effect = lower value 0.998 | locus YJL168C, strain set2, stronger effect = lower value 1 | locus YJL187C, strain SWE1 (second series), stronger effect = lower value 1 | locus YJL187C, strain SWE1, stronger effect = lower value 0.988

From PubChem BioAssay AID1159580 (chemical genetic matrix, 2015)
